TDP1 inh – TDP1 (human) enzyme inhibition; Q9NUW8; recombinant TDP1, AlphaScreen DNA substrate cleavage; Potency, µM (titrated, usually from 130 µM), without a hit: at the highest dose activity change, negative = inhibition, most hits filed as inhibitors; 0.28% of 350,000 active; AID 485290; note: nearly all actives have a fitted effect of over 40% in size
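Signal: AlphaScreen proximity between streptavidin donor and anti-FITC acceptor beads on intact substrate. Reaction: Tdp1 1 nM, substrate 15 nM final, 5 min RT after 15 min compound preincubation.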
Gal4-VP16 FLuc – counter-screen for ROR gamma inhibitors: Gal4-VP16 reporter | Drosophila S2 Gal4-VP16 UAS-luciferase, luminescence, 20 h | Potency, µM (top dose mostly 53.6 µM), inactives show at the top dose activity, negative = inhibition, most hits filed as inhibitors | 3.5% of 310,000 active | AID 2546;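 note: Gal4-VP16 expression switched on by copper sulfate through the metallothionein promoter; nearly all actives have a fitted effect of over 50% in size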
RORg inh – blocks mouse ROR gamma transcriptional activity. P51450. Drosophila S2 Gal4-RORgamma UAS-luciferase reporter, 20 h. Potency, µM (highest dose often 53.6 µM), for the others: top-dose activity change, negative = inhibition, hits mostly inhibitors. 5.4% of 310,000 active. AID 2551; note: nearly all actives have a fitted effect of over 60% in size
Target sequence (P51450 whole entry, looked up, the tested form may be a part): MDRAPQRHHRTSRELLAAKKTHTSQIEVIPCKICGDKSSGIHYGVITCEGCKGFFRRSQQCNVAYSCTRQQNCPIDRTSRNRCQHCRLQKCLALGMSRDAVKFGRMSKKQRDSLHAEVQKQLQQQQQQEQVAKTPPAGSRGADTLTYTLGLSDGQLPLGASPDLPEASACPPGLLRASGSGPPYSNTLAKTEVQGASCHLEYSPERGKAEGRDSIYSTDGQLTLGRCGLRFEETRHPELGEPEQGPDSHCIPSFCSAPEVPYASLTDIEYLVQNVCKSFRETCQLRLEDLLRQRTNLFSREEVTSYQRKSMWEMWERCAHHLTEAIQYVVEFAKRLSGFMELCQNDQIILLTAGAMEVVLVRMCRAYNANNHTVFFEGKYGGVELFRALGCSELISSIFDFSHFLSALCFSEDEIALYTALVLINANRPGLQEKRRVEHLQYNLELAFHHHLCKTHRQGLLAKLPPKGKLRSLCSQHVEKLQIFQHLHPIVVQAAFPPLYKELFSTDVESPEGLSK
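Luciferase reporter read in Schneider cells carrying Gal4-RORγ (mouse) and UAS-Photinus luciferase; cells given compound 1 h before 700 uM copper sulfate induction, then incubated 20 h at ambient temperature.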
DT40 TDP1 no CPT – qHTS for Inhibitors of human tyrosyl-DNA phosphodiesterase 1 (TDP1): qHTS in cells in absence of CPT | Potency, µM (top dose mostly 46.2 µM), for the others: top-dose activity change, negative = growth inhibition, hits mostly inhibitors | 15% of 420,000 active | AID 686978, 2013 | DT40 Tdp1-/- hTDP1 cells, no CPT, ATP luminescence, 48 h; note: nearly all actives have a fitted effect of over 55% in size
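Seeded 400 DT40-hTDP1 cells/well (vehicle DMSO, no 20 nM CPT); pinned compounds; ≥48 hr at 37 °C; CellTiter-Glo luminescence as viability measure.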
DT40 TDP1 CPT – DT40-hTDP1 cell growth loss with CPT; chicken DT40 Tdp1-/-;hTDP1 cells + 20 nM CPT, ATP luminescence, 48 h; 12% of 420,000 active; AID 686979; Potency, µM (doses to about 46.2 µM), inactives show top-dose activity change, negative = growth inhibition, usual class: inhibitors; note: nearly all actives have a fitted effect of over 55% in size
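Chicken DT40 Tdp1-/- cells stably complemented with human TDP1 were seeded at 400 cells/well in medium containing 20 nM camptothecin, exposed to pin-transferred compounds, and grown at 37 °C for at least 48 hr. Viability was read as ATP luminescence.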
* marks the source's active call; other numbers are inactive results; ? = inconclusive; nt = not tested or not shown; [ ] = dose if it differs, or a comment. Shown are actives, neighbours in structure and some others; about 19% of the full set was active somewhere. Calls come from the whole dose curve; as a rule, active = well fitted curve in the direction sought with a large enough effect; inconclusive = small, poorly fitted or top-dose-only effect, or another doubt; inactive = no such curve, though single readings can be large; an effect the other way counts as inactive or inconclusive. % is set by controls: 0 for no effect and ±100 for the full control effect; potency is the fitted concentration of half-maximal effect.

SMILES	TDP1 inh	Gal4-VP16 FLuc	RORg inh	DT40 TDP1 no CPT	DT40 TDP1 CPT
CS(=O)(=O)NCCCNc1c(Cl)cccc1[N+](=O)[O-]	6.8%	17.0%	?	4.4%	4.7%
C=CCSc1n[nH]c(-c2ccc(OCCC)cc2)n1	6.6%	?	10µM*	16.4µM*	29.1µM*
CC(NC(=O)CSc1nc2ccccc2n1C)c1ccccc1 (centres undefined)	4.3%	-19.8%	-8.7%	-8.3%	2.6%
C=CCn1c(N)c(-c2nc3ccccc3n2C)sc1=S	9.1%	?	-160.3%	-8.5%	-3.4%
Cc1cn2c(-c3ccc(Cl)cc3)nnc2s1	6.5%	1.8%	24.7%	-27.8%	?
COc1ccc(-c2cnc3c(NC(C)=O)cc(-c4cccc(C(=O)NCCO)c4)cn23)cc1OC	nt	nt	nt	20.6µM*	20.6µM*
N#Cc1ccccc1S(=O)(=O)N1CCN(c2nc(-c3cccs3)nc3ccccc23)CC1	-2.1%	nt	nt	7.94µM*	15.8µM*
O=C(CCl)Nc1ccc(S(=O)(=O)NC2=NCCCCC2)cc1	0.0%	nt	nt	13µM*	18.4µM*
CC(C)(C)[C@@H]1COC(=O)[C@H](Cc2ccc(F)cc2)C/C=C\C[C@@H](CC(=O)N(CCO)Cc2ccccc2)C(=O)N1	1.2%	nt	nt	20.6µM*	16.4µM*
C=C1CCC[C@]2(C)C[C@H]3OC(=O)C(CNC(C)CC)[C@H]3CC12 (some centres undefined)	nt	-0.3%	-3.0%	?	?
CCOc1ccc(Nc2c3c(nc4ncnn24)CC(C)CC3)cc1 (centres undefined)	0.0%	-7.9%	-23.8%	?	?
CCOc1ccc(C2C=C(c3ccccc3)Nc3nnnn32)cc1 (centres undefined)	2.1%	-0.2%	26.7%	?	-22.6%
C=CCn1c(N)c(C(=O)Nc2ccc(C)cc2)sc1=S	-1.8%	-4.7%	-1.4%	5.3%	-3.0%
COC(=O)CC1SC(=O)NC1=O (centres undefined)	5.1%	-28.1%	-7.8%	1.2%	6.0%
O=C(CSC1=NS(=O)(=O)c2ccccc2N1)NCCc1ccccc1	-11.9%[0.505 µM]	nt	nt	0.4%	12.9%
Cc1ccc(C)c(CS(=O)(=O)c2cn(CC(=O)N3CCC(C)CC3)c3ccccc23)c1	0.0%	3.6%	-9.0%	16.4µM*	?
O=C(Nc1ccon1)c1cc2c(s1)CCCCCC2	-1.1%	nt	-12.3%[0.365 µM]	-13.4%	-4.2%
O=C(NCCO)c1cccc(-c2cccc3nncn23)c1	nt	nt	nt	-13.3%	-18.2%
C(=N\Nc1nccc(-c2cccnc2)n1)/c1ccccc1	-1.9%	-22.6%	-20.4%	?	0.0326µM*
NCCCCCCNS(=O)(=O)c1cccc2ccccc12	8.3%	-0.7%	38.8%	14.1µM*	15.8µM*
Cc1ccc(-n2nc3c(N4CCC(C(=O)NCc5ccccc5C)CC4)nnc(C)c3c2C)cc1	-6.2%	?	12.6µM*	?	13µM*
Cc1cccc(/C=C/c2onc(C)c2[N+](=O)[O-])n1	nt	nt	nt	2.59µM*	2.59µM*
CCOC(=O)C(C)Sc1nc2c(c(-c3cccs3)c1C#N)CCC2 (centres undefined)	-1.1%	25.1µM*	?	?	-25.7%
c1ccc(-c2nnc(-c3ccccn3)nc2NC2CCCCC2)cc1	7.0%	?	-80.5%	5.8µM*	6.51µM*
CCCCCN(C(=O)CCC(=O)OCC(=O)N(CC)C1CCCCC1)c1c(N)n(CCCC)c(=O)[nH]c1=O	-5.4%	nt	nt	-8.2%	1.8%
SMILES	TDP1 inh	Gal4-VP16 FLuc	RORg inh	DT40 TDP1 no CPT	DT40 TDP1 CPT
c1ccc(Cn2c(CN3CCCC3)nc3ccccc32)cc1	4.0%	?	14.1µM*	15.8µM*	?
Clc1ccccc1CSc1nncn1-c1cccnc1	2.7%	17.4%[10 µM]	5.4%	nt	nt
Cc1ccccc1-c1nc2cc(NC(=O)Cc3ccc(Cl)cc3)ccc2o1	-3.1%[12.3 µM]	nt	nt	20.6µM*	?
O[C@H]1C[C@H](c2ccccc2)N(Cc2cccs2)C[C@@H]1n1cc(-c2ccc(F)cc2)nn1	nt	nt	nt	23.1µM*	23.1µM*
O=C(Oc1ccc(/C=N/NC(=O)c2ccccn2)cc1)c1cccc(Br)c1	-3.6%	-19.3%	-38.0%	-18.7%	?
C=CCN(CC=C)CCOc1cc(C)ccc1[N+](=O)[O-]	0.0%	-16.7%	8.9%	6.9%	5.0%
O=C(COC(=O)/C=C/c1ccc(F)cc1)Nc1ccc(Cl)cn1	2.6%	-6.8%	19.7%	-5.7%	17.7%
COc1ccc(CNC(=O)C2CC(c3ccccc3C(F)(F)F)=NO2)cc1 (centres undefined)	0.0%	0.5%	13.5%	-9.7%	0.1%
CC(=O)c1ccc(S(=O)(=O)N2CCN(S(=O)(=O)c3ccccc3C(F)(F)F)CC2)cc1	nt	4.6%	-2.9%	12.1%	-12.5%
CC(C)CNC(=O)NC1C(NC(=O)NCC(C)C)N(C)C(=O)N1C (centres undefined)	8.3%	-0.7%	0.0%	-16.1%	24.3%
CC1CC(C)CN(C(=O)COC(=O)c2ccc[nH]c2=O)C1 (centres undefined)	-4.5%	1.8%	16.4%	0.3%	0.6%
CCN(C[C@H]1N[C@@](Cc2ccccc2)(C(=O)OC)[C@H]2C(=O)N(Cc3ccccc3)C(=O)[C@@H]12)C(=O)c1ccc(F)cc1	0.9%	nt	nt	?	16.4µM*
COCC(=O)N1CCc2nc(-c3ccccc3)c3c(c2C1)CO[C@@H](C)C3	12.5%[12.3 µM]	nt	nt	nt	nt
Cc1ccccc1Cn1c(C)c(C(=O)N(C)Cc2ccc(F)cc2)sc1=O	nt	nt	nt	18.4µM*	?
c1ccc2c(N3CCOCC3)nc(-c3ccncc3)nc2c1	5.0%	-16.2%	23.5%	14.6µM*	?
c1ccc(COc2cccc(CN3CCN(c4ccccn4)CC3)c2)cc1	2.0%	-19.3%	26.3%	-19.1%	-20.9%
Clc1ccc(/C=N/Nc2nn[nH]n2)cc1	4.9%	1.4%	-6.1%	-16.6%	0.2%
COc1ccc(S(=O)(=O)N2CCCCCC2)cc1C(=O)N(C)Cc1ccc(OC)c(OC)c1OC	-6.2%	nt	nt	23.1µM*	?
C=CCSc1nc(O)c(CC)c(=O)n1C(C)CC (centres undefined)	2.0%	-0.5%	?	2.6%	-6.7%
Cc1cccc(C)c1NC(=O)C(c1ccncc1)n1c(=O)c(-c2cc3ccccc3[nH]2)nc2ccccc21 (centres undefined)	nt	nt	nt	20.6µM*	11.6µM*
O=C(NCc1ccccc1)NC(=O)c1ccncc1	-2.2%	-12.0%	3.1%	-25.2%	-6.3%
CC(C)OC(=O)c1c(NS(=O)(=O)c2ccccc2)sc2c1CCCC2	1.0%[56.1 µM]	-9.9%	-51.1%	5.17µM*	6.51µM*
COc1ccc(/C=C/C(=O)c2ccc(O)cc2O)cc1OC	18.7%	?	2µM*	14.6µM*	?
CN(C)c1ccc(/C=C/C(=O)c2c(O)c3ccccc3oc2=O)cc1	0.6%	-19.8%	-1.5%	-15.1%	-19.7%

From PubChem
